This note sets out measurements from PubChem BioAssay AID1259415 (National Center for Advancing Translational Sciences (NCATS), 2018).

About 18,000 (4.4%) of roughly 410,000 compounds were called active. Roughly 7% stayed inconclusive and do not appear here. The sample as a whole holds a higher share of actives than the screen did. Values without a mark were called inactive. No stated cut-off is given here; in the data, active means activity change below about -60%; inconclusive means no clear call, values can overlap the other calls; inactive means above about -39%.
On the % scale 0 is the no-effect control and ±100 the full control effect.

This assay can be described thus: qHTS Assay for inhibitors of the human cytomegalovirus (HCMV). Conditions: HFF cells, HCMV-luciferase reporter, 72 h; at 57.5 µM; hits give low values. The method, boiled down:
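Screen run at 2 compound doses on HFFs infected with reporter HCMV, MOI 1 PFU/cell. Luciferase activity from cell lysates at 72 h post infection gave inhibition relative to buffer-only and Salinomycin wells.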
(qHTS replaces the single test concentration by a dilution series.)
For `CC(C)NC(=O)c1nnc2n1CCN(C(=O)C1(c3ccc(Cl)cc3)CCCC1)C2`, the activity change, negative = inhibition is -2.1%.
With `CCc1ccccc1NC(=O)Cc1ccc(NC(=O)N2CCCCc3ccccc32)cc1` the figure was 18.7%; with `O=C(Nc1cccc([N+](=O)[O-])c1)N1CCc2ccccc2C1`, -65.7% (active).
Turning to `COc1cccc(-c2nnc3n(CCc4ccccc4)c(=O)c4ccccc4n23)c1O`, the activity change, negative = inhibition is 2.64%.
The figure for `CC(C)Oc1ccc(S(=O)(=O)N2CCOCC2)cc1NC(=O)C1CCCC1` is 36.7%.
For `COc1ccc(OC)c(Cc2cnc3nc(N)nc(N)c3c2C)c1`, the activity change, negative = inhibition is -98.1% (active).
With `CC1CCCCN1Cc1c(O)ccc2c(=O)c(-c3cccc(Cl)c3)c(C(F)(F)F)oc12` (stereo not given) the figure was 11.3%.
With `CC(Sc1nnc(COc2ccccc2)n1-c1ccccc1)C(=O)O` (stereo not given) the figure was -4.35%; with `COc1ccccc1Nc1ncc(C(C)=O)c(C)n1`, 16.2%.
With `Cc1cc(Cl)ccc1C(=O)C1CCCN(C(=O)c2nonc2C)C1` (stereo not given) the figure was -27.9%.
On to `Cc1cccc(CSc2nc3ccncc3n2Cc2ccc(C(=O)O)cc2)c1`, for which the activity change, negative = inhibition is 9.17%.
The figure for `Cc1nnc2n1N=C(c1ccc3c(c1)NC(=O)CO3)CS2` is 58.6%; for `COc1ccccc1NS(=O)(=O)c1ccc(C)c(C(=O)NCC(c2ccco2)N(C)C)c1` (stereo not given) it is -6.15%.
The figure for `O=S(=O)(c1ccc(Br)cc1)c1nnn2c1nc(NC1CCCCCC1)c1sccc12` is -2.26%; for `COc1ccc(S(=O)(=O)N(C)CC(=O)Nc2ccc3c(c2)OCCO3)cc1OC` it is 51.4%.
The figure for `CCC(C)NCCOCCOc1ccc(Br)cc1C` (stereo not given) is -37.4%.
For the compound `O=C(CSc1oc(-c2ccc(F)cc2)nc1S(=O)(=O)c1ccc(Br)cc1)NC1CCCCC1`, the activity change, negative = inhibition is 5.22%.
The figure for `C[C@]12CC[C@H](O)CC1=CCC1C2CC[C@@]2(C)C1CC[C@@H]2NC(=O)CCC(=O)O` (stereo not given in full) is -2.14%.
The figure for `COC(=O)c1[nH]c2cccc(C)c2c1NC(=O)CN1CCCc2ccccc21` is 52.8%.
With `CCOc1ccc(S(=O)(=O)c2cn(Cc3ccccc3)c3ccc(OCC)cc3c2=O)cc1`, the activity change, negative = inhibition was -13.1%.
The figure for `C=CCC[C@@H](CCCCC)OC(=O)/C=C/[C@@H](O)[C@H](O)C[C@H](O)CC=C` is -0.272%; for `CCOc1cccc(/C=N/NC(=S)NCCN2CCOCC2)c1O` it is -99.8% (active).
With `CCOC(=O)Cc1ccc(NC(=O)Nc2c[nH]c(=O)[nH]c2=O)cc1` the figure was 8.88%.
With `CCCn1c(NCc2ccc(N(CC)CC)cc2)nc2ccccc21` the figure was -5.55%; with `CC(C)c1ccc(NC(=O)Cn2c3ncccc3c(=O)n2-c2ccccc2)cc1`, 8.47%.
Take `O=C(CCSCc1cccc(F)c1)NCc1ccccc1`: the activity change, negative = inhibition is -2.8%.
With `Cc1cc(C)c(C)c(S(=O)(=O)Nc2cccnc2)c1C` the figure was -18.7%.
The figure for `CCOc1ccc(C(=O)Nc2ccc3nc4c(c(Nc5ccccc5OC)c3c2)CCCC4)cc1` is -83.9% (active); for `N=c1ccccn1Cc1ccccc1` it is -18.5%.
With `CCCn1c(N)c(C(=O)CSc2nnc(Cc3cccs3)n2C2CC2)c(=O)[nH]c1=O` the figure was -9.71%; with `O=C(Nc1ccc2nc(SCC(=O)N3CCCc4ccccc43)sc2c1)c1ccc(Cl)cc1`, 95.5%; with `Cc1ccc2c(=O)cc(C(=O)Nc3sc4c(c3C(=O)NCc3cccnc3)CCCC4)oc2c1`, -0.307%.
For `Cc1cc(NC(=O)CN2C(=O)NC(CC(C)C)C2=O)no1` (stereo not given), the activity change, negative = inhibition was 3.09%.
With `Cc1ccc(OCc2nc(C#N)c(N3CCCC3)o2)cc1` the figure was -14.4%; with `COc1ccc(N(CC(=O)Nc2ccc(F)c(F)c2)S(=O)(=O)c2c(C)[nH]c(=O)[nH]c2=O)cc1`, 0%.
The figure for `CCCC(=O)Nc1ccc2oc(-c3ccc(O)c(Br)c3)nc2c1` is 94.7%.
The figure for `O=C(Cn1nc(C(F)(F)F)c2c1CCCC2)Nc1ccc(Cl)cc1` is -105% (active).
With `CCOCCCNC(=O)c1cn(CC)c2ccc(S(=O)(=O)N3CCc4ccccc4C3)cc2c1=O`, the activity change, negative = inhibition is 8.54%.
The figure for `Clc1cccc(Cl)c1Cl` is -15.9%; for `O=C(O)CCc1cccnc1` it is -25.2%; for `O=C(CSc1nnc(CNC(=O)c2ccc(F)cc2)o1)Nc1ccc2c(c1)OCO2` it is -6.33%.
As for `Cc1nn(CC(=O)Nc2ccc(C#N)cc2)c(C)c1[N+](=O)[O-]`, the activity change, negative = inhibition was -33.6%.
With `COCCNC(=O)CSc1c(C)cnc2c1c(=O)n(C)c(=O)n2C` the figure was 8.83%; with `c1ccc2cc3c(NCCN4CCOCC4)ccnc3cc2c1`, -98.8% (active); with `Cc1ccc2[nH]c(=O)c(CN3CCCCC3)c(-c3ccccc3)c2c1`, 11.7%.
With `CC1CCCN(c2csc3ccc(F)cc3c2=O)C1` (stereo not given) the figure was 20.9%; with `COc1ccccc1/C=C/C(=O)OCC(=O)NC1CCCCCC1`, -34.6%; with `O=C(NC1CCCC1)c1csc(C(O)c2cccc(Cl)c2)n1` (stereo not given), -12.9%.
With `Cc1nc(S(=O)(=O)c2ccc(Br)cc2)nc2c1CCC2` the figure was 6.93%; with `CC(NC(=O)Nc1cccc([N+](=O)[O-])c1)c1ccc2c(c1)OCO2` (stereo not given), -64.3% (active).
As to `Cc1ccc(-c2nc(S(=O)(=O)c3ccc(C)cc3)c(N3CCCCCC3)o2)cc1`, the activity change, negative = inhibition was -3.36%.
The figure for `CCOC(=O)N1CCN(Cc2nnc(-c3ccccc3Cl)o2)CC1` is -96.5% (active).
As for `CC(=O)Nc1ccc(NC(=O)CCCc2nc(-c3ccc(C(C)(C)C)cc3)no2)cc1`, the activity change, negative = inhibition is -87.3% (active).
The figure for `Cc1cc(C)cc(OCC(=O)OCC(=O)NC2CCCC2)c1` is 0%.
With `Fc1ccc(-c2nc(Nc3cccc(Cl)c3)nc3c2COc2ccccc2-3)cc1` the figure was -30.5%.
